From PubChem BioAssay AID1619 (SRMLSC, 2009)
Several values for one entry are separate records, joined by “and”; a condition that tells them apart may be missing. Identical values can stand only once. Among all 220,000 compounds or so, about 830 (0.38%) were called active. Not all results are given here. Potency and affinity values are given separately. Unmarked numbers belong to inactive results.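 Rule for the calls: active = compound inhibiting the enzyme by more than half at any dose during confirmatory dose-response retesting; inconclusive = strong single-dose inhibitors picked by rank but not retested; inactive = the rest.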

These compounds were tested against Leucine aminopeptidase (Plasmodium falciparum (isolate 3D7)) (UniProt Q8IL11) (assay: P. falciparum M17LAP inhibitors, primary screen, biochemical, fluorogenic H-Leu-NHMec substrate, 1536-well (AID 1619;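 note: plate controls were full reaction with DMSO carrier for no effect and no enzyme background for full effect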)). Conditions: recombinant M17LAP, H-Leu-NHMec fluorogenic kinetic assay; at 30 µM; hits give high values.
Sequence of Leucine aminopeptidase (Plasmodium falciparum (isolate 3D7)) (Q8IL11 whole entry, looked up): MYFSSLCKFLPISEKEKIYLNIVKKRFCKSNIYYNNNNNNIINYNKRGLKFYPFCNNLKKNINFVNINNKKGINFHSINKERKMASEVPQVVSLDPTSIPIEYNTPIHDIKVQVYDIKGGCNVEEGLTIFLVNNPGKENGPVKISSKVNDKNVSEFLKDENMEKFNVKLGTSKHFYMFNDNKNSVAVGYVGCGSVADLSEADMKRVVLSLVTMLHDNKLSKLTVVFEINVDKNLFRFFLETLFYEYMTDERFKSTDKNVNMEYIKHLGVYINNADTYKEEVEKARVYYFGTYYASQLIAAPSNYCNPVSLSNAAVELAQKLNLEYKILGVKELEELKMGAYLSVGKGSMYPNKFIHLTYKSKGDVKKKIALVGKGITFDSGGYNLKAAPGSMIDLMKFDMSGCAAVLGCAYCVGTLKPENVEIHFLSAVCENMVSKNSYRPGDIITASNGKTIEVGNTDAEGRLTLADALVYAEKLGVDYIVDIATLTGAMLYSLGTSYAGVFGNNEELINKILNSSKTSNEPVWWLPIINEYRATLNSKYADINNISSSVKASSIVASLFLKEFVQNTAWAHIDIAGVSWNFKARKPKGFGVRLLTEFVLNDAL

SMILES | inhibition
[O-]/C(=C(\C(=S)Nc1ccccc1F)[n+]1ccccc1)c1ccc(-c2ccccc2)cc1 | -0.96%
CCc1ccc(N(C(=O)c2snc(C(N)=O)c2N)C(C(=O)NCC2CCCO2)c2cccs2)cc1 (configuration not stated) | -0.4%
Cn1ncc([N+](=O)[O-])c1C(=O)Nc1nc2ccccc2n1CCN1CCCCC1 | 48.4%
Cc1ccc(NC(=O)COC(=O)Cc2ccsc2)cc1S(=O)(=O)N(C)C | 3.8%
CCOC(=O)c1ccc(NC(=O)Cn2nnc(-c3ccccc3F)n2)cc1 | -13.6%
CCOC(=O)c1cc(=O)n2nc(-c3ccc(C)cc3)nc2s1 | 10.8%
CC(C)Cn1c(N)c(C(=O)COC(=O)c2cc(F)cc(F)c2)c(=O)n(C)c1=O | 3.99%
CCOc1ccc(C2/C(=C(\O)c3ccc(OC)c(OC)c3)C(=O)C(=O)N2c2cc(C)on2)cc1OC (configuration not stated) | 25.9%
C=CCn1c(-c2cccc(OCC)c2)n[nH]c1=S | -4.71%
CCOc1cccc(-c2cc(C(=O)NN)[nH]n2)c1 | 3.47%
Cc1ccc(C(=O)NC2CCCCNC2=O)cc1C (configuration not stated) | 4.43%
Cc1ccc(Cl)cc1NC(=O)N(C)CCO | -0.32%
O=C(Cn1cc(C(=S)N2CCOCC2)c2ccccc21)N1CCOCC1 | 1.74%
O=C(O)Cn1cc(/C=C2/SC(=O)N(CC(=O)N3CCCCCC3)C2=O)c2ccccc21 | 36.6%
O=Cc1cn(CC(=O)N2CCOCC2)c2ccccc12 | 13.4%
O=C(O)Cn1cc(C(=S)N2CCOCC2)c2ccccc21 | 4.61%
O=C(NCc1ccccc1C(F)(F)F)C1CC(c2ccc(C(F)(F)F)cc2)=NO1 (configuration not stated) | -1.15%
Cc1ccc(CNC(=O)c2ccc3c(=O)n4c(-c5ccc(C)cc5)csc4nc3c2)cc1 | 4.76%
COC(=O)c1c(C)[nH]c(C(=O)NCc2ccco2)c1C | -0.45%
CCC(=O)N(Cc1cc(=O)[nH]c2ccccc12)c1cccc(C)c1 | -6.5%
Cc1ccc(-c2cc3nc(-c4ccccc4)cc(N4CCOCC4)n3n2)cc1 | -15.5%
O=c1cc(-c2ccc(Br)cc2)[nH][nH]1 | 6.69%
O=c1[nH]c(-c2ccc(Cl)cc2)cs1 | -0.58%

SMILES | inhibition
CC(C)Cc1ccc(-c2cc(=O)[nH][nH]2)cc1 | 3.83%
O=c1cc(-c2ccc(C3CCCCC3)cc2)[nH][nH]1 | 1.14%
O=c1c(OC2OC(CO)C(O)C(O)C2O)c(-c2ccc(O)c(O)c2)oc2cc(O)cc(O)c12 (configuration not stated) | 31%
O=c1c(O[C@@H]2O[C@H](CO)[C@H](O)[C@H](O)[C@H]2O)c(-c2ccc(O)c(O)c2)oc2cc(O)cc(O)c12 | -6.93%
O=C(c1ccc(Br)cc1)N(C1=NCCCCS1)c1ccccc1 | -5.89%
CC(Oc1ccc(NC(=O)c2ccco2)cc1)C(=O)N1c2ccccc2CC1C (configuration not stated) | -7.91%
CCOC(=O)c1c(N)c2cc([N+](=O)[O-])cnc2n1C | -0.26%
CCc1nnc(NC(=O)CSc2nnc(-c3ccco3)o2)s1 | 4.71%
O=C(NCC1CCCO1)c1ccc(NS(=O)(=O)c2ccccc2)cc1 (configuration not stated) | -3.12%
O=C(CSc1nnc(-c2ccc(S(=O)(=O)N3CCCC3)cc2)o1)NCC1CCCO1 (configuration not stated) | -1.86%
COC(=O)CSc1nnc(-c2ccc(NS(=O)(=O)c3ccccc3)cc2)o1 | 55.1%
Cc1cc(NC(=O)Nc2ccc(C)c(C)c2)no1 | 1.89%
O=C1c2cccc3c([N+](=O)[O-])ccc(c23)C(=O)N1CCc1ccccn1 | 3.49%
Cc1cccc(OCCOC(=O)C2CCN(S(=O)(=O)c3cccs3)CC2)c1 | -6.82%
COc1ccc(C(C)NC(=O)c2cccc([N+](=O)[O-])c2)cc1OC (configuration not stated) | 1.09%
COc1ccc(NC(=S)N/C(=N/S(=O)(=O)c2ccc(C)cc2)c2ccccc2)cc1 | -2.37%
CCOC(=O)c1cn(Cc2ccccc2)nn1 | -4.7%
OC1(c2ccccc2)CCN(Cc2ccccc2)CC1 | 11.4%
Cc1ccc(-n2cc(CN3CCN(C(=O)c4ncn[nH]4)CC3)c(-c3ccc(F)cc3)n2)cc1 | 5.18%
CCCOc1ccc(N2C(=O)CC(SCc3nc4ccccc4[nH]3)C2=O)cc1 (configuration not stated) | 9.24%
CCCOc1ccc(N2C(=O)CC(SCCc3nc4ccccc4[nH]3)C2=O)cc1 (configuration not stated) | 0.77%
CCOc1ccc(N2C(=O)CC(SCC(=O)O)C2=O)cc1 (configuration not stated) | 11.6%
COC(=O)c1ccc(N2C(=O)CC(SCCN)C2=O)cc1 (configuration not stated) | 6.69%

SMILES | inhibition
O=c1[nH]c2cccnc2n1-c1cccc([N+](=O)[O-])c1 | -2.76%
Fc1ccc(OCc2nc(-c3cccs3)no2)cc1 | -5.15%
O=C(Cn1cnc2c(cnn2-c2ccc(Cl)cc2)c1=O)NCC1CCCO1 (configuration not stated) | 8.72%
COc1ccc(C2CC(=O)C=C(NCc3ccc4c(c3)OCO4)C2)cc1 (configuration not stated) | 8.48%
CCN(CC)c1nc(C)c(C(C)=O)cc1C#N | 3.26%
COc1ccccc1N1CCN(S(=O)(=O)Cc2ccccc2Cl)CC1 | 3.75%
COc1ccc(NC(=O)C(c2ccc(C)cc2)N(C)C(=O)c2cnccn2)cc1 (configuration not stated) | 1.36%
C/C(=N/NC(=O)CC(=O)N/N=C(\C)c1ccc([N+](=O)[O-])cc1)c1ccc([N+](=O)[O-])cc1 | 9.49%
C/C(=N\NC(=O)CC1N=C(Cc2ccccc2)NNC1=O)c1ccccc1 (configuration not stated) | 1.8%
C/C(=N\NC(=O)CNc1ccccc1)c1ccccc1 | -12.8%
C/C(=N\NC(=O)CCc1c(C)n[nH]c1C)c1ccc([N+](=O)[O-])cc1 | 6.88%
Cc1ccc(S(=O)(=O)/N=C(\N)Nc2nc(C)c3cc(C)c(C)cc3n2)cc1 | 6.15%
O=C(CCSc1ccccc1)Nc1ccc(OCc2ccccc2)cc1 | 3.34%
COc1ccc(-c2nnc(SCC(=O)N/N=C/c3ccccc3C(=O)O)n2-c2ccccc2)cc1 | -3.16%
COc1cc(/C=C(/C#N)c2ccc(F)cc2)ccc1OCc1ccc(C(=O)O)o1 | 34.9%
COc1cc(/C=C(/C#N)c2nc3ccccc3[nH]2)ccc1OCc1ccc(C(=O)O)o1 | -33.5%
COC(=O)c1ccc(COc2ccc(/C=C(\C#N)c3nc4ccccc4[nH]3)cc2OC)o1 | -3.19%
N#C/C(=C/c1ccc(OCc2ccc(C(=O)O)cc2)c(Br)c1)c1cccc(F)c1 | 7.71%
COc1ccc(NC(=O)Cc2c(F)cccc2Cl)c(OC)c1 | -1.9%
COc1ccc(NC(=O)COC(=O)Cc2c(F)cccc2Cl)cc1 | 5.4%
COC(=O)CSc1nc(NC#N)nc(NC(C)(C)C)n1 | 4.9%
COc1ccc(-c2cc(C)nc(SCc3cccc(C(=O)O)c3)n2)cc1 | 38.6%
Cc1ccc(C(=O)Nc2nc(=O)[nH]s2)cc1 | -1.57% and 13.4%

SMILES | inhibition
Cc1ccc(C(=O)Nc2nc(=O)n(C(=O)c3ccccc3C)s2)cc1 | 31.9%
Cn1sc(NC(=O)c2ccccc2Cl)nc1=O | -13.2%
Cn1sc(NC(=O)c2cccc(Cl)c2)nc1=O | 12.3%
O=C(Nc1nc(=O)n(C(=O)c2cccc(C(F)(F)F)c2)s1)c1ccccc1 | 22.5%
Cc1ccc(C(=O)Nc2nc(=O)n(C)s2)cc1 | 4.51%
Cn1sc(NC(=O)c2ccc(Cl)cc2)nc1=O | 0.57%
O=C(Nc1nc2ccccc2s1)c1ccccc1 | 0.27%
CCN(CC)CCCN1C(=O)CSC1c1ccc2c(c1)OCO2 (configuration not stated) | 20.1%
O=C(NNC(=O)c1ccc(Br)o1)c1ccc(NC(=O)c2ccccc2)cc1 | -6.75%
COCCCN(C(=S)NC(=O)c1ccc(C(C)(C)C)cc1)c1c(N)n(Cc2ccccc2)c(=O)[nH]c1=O | 16.9%
Cc1ccc(C)c(Cn2c(=O)n(CCCC(=O)NCc3ccco3)c(=O)c3ccccc32)c1 | 10%
Cc1csc2nc(CCNS(=O)(=O)c3cccs3)cn12 | -4.9%
O=C(NCc1ccccc1)C1=C[C@@H](c2ccc(Br)cc2)C[C@@H](OCc2ccc(CO)cc2)O1 | 7.8%
CCCc1[nH]nc2c1C(c1cn[nH]c1-c1ccc(F)cc1)C(C#N)=C(N)O2 (configuration not stated) | 29.9%
C=CCN(c1ccccc1)S(=O)(=O)c1cc(C(=O)NC2=NCCS2)ccc1Cl | -0.31%
CC(C)Oc1cccc(C(=O)C2CCCN(Cc3cccn3-c3cccnc3)C2)c1 (configuration not stated) | 4.62%
O=C(COc1ccc(Br)cc1)Nc1nnc(-c2cccnc2)s1 | -6.24%
Cc1ccc(C(=O)/C=C/c2c[nH]c3ccccc23)cc1 | 5.88%
COCCCNC(=O)c1ccccc1NS(C)(=O)=O | -1.32%
CCOC(=O)C1CCN(S(=O)(=O)c2cnc[nH]2)CC1 | 3.88%
CC1CN(C(=S)c2cccc([N+](=O)[O-])c2)CC(C)O1 (configuration not stated) | 4.78%
Cc1nc2ccccc2n1C(=O)c1ccccc1[N+](=O)[O-] | 7.68%
CCn1c(SCC(=O)Nc2cccc(C)n2)nnc1-c1ccco1 | 4.98%
